Measured values from the supplement of paper PMC6411743.
± gives the standard deviation of the averaged measurements. The full data set covers some 5,400 targets. This sample favours those with the largest changes.

Compound: Nc1nc2c(ncn2[C@@H]2O[C@H](COP(=O)(O)OP(=O)(O)OP(=O)(O)O)[C@@H](O)[C@H]2O)c(=O)[nH]1 [guanosine triphosphate]
Assay: NP40-soluble protein abundance relative to vehicle (solubility fold change) (ratio); higher = more soluble protein in presence of GTP
Experimental: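 Solubility proteome profiling in Jurkat crude lysate. Lysate was treated with Mg-GTP (0.1-10 mM) for 10 min at room temperature and 3 min at 37 °C, then solubilised with 0.8% NP40 and benzonase, followed by ultracentrifugation. Proteins were quantified by TMT10 LC-MS/MS; the value is the NP40-soluble abundance relative to the NP40-processed vehicle, from 3 independent experiments.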

Chain of UniProt O14925 (O14925 whole entry): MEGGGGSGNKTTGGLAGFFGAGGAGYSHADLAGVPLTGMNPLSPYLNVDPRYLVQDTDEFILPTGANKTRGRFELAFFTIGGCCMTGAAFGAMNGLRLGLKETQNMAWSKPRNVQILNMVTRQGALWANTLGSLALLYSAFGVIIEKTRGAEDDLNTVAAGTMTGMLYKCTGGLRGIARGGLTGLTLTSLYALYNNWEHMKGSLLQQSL
Chain of UniProt O14776 (O14776 whole entry): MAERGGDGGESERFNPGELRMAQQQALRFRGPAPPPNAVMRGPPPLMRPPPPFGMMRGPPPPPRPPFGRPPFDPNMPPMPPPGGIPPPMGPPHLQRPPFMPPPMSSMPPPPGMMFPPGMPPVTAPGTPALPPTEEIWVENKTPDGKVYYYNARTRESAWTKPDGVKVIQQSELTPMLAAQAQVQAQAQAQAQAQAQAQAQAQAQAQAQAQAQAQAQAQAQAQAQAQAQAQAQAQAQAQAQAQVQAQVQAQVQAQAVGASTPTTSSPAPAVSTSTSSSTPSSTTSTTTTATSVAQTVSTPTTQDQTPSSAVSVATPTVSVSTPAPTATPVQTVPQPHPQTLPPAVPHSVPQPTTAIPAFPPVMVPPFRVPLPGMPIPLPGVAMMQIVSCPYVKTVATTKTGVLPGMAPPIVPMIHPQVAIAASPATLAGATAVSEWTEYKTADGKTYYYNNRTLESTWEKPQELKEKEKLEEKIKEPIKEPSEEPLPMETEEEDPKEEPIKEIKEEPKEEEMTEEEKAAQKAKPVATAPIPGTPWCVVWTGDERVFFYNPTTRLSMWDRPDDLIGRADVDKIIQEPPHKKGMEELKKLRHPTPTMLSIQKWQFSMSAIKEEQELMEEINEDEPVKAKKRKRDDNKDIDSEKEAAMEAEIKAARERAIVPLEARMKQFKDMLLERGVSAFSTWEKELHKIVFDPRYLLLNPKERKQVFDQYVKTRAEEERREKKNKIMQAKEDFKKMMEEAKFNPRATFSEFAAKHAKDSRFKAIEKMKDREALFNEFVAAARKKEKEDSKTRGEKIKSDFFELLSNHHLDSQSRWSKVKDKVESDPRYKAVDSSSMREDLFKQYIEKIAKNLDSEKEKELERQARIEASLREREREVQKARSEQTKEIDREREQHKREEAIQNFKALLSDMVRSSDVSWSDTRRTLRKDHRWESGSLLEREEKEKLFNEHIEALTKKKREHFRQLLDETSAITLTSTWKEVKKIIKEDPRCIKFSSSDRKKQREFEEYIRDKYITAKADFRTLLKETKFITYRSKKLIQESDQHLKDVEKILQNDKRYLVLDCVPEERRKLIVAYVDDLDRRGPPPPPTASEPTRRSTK
Chain of UniProt O75828 (O75828 whole entry): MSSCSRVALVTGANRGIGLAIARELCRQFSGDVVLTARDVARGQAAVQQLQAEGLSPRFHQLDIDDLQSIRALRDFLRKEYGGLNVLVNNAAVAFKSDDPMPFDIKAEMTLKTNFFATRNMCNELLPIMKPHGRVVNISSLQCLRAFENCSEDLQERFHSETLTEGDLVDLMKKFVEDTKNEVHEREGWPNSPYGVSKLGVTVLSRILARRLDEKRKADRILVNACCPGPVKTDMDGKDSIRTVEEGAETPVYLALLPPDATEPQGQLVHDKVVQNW
Chain of UniProt O95644 (O95644 whole entry): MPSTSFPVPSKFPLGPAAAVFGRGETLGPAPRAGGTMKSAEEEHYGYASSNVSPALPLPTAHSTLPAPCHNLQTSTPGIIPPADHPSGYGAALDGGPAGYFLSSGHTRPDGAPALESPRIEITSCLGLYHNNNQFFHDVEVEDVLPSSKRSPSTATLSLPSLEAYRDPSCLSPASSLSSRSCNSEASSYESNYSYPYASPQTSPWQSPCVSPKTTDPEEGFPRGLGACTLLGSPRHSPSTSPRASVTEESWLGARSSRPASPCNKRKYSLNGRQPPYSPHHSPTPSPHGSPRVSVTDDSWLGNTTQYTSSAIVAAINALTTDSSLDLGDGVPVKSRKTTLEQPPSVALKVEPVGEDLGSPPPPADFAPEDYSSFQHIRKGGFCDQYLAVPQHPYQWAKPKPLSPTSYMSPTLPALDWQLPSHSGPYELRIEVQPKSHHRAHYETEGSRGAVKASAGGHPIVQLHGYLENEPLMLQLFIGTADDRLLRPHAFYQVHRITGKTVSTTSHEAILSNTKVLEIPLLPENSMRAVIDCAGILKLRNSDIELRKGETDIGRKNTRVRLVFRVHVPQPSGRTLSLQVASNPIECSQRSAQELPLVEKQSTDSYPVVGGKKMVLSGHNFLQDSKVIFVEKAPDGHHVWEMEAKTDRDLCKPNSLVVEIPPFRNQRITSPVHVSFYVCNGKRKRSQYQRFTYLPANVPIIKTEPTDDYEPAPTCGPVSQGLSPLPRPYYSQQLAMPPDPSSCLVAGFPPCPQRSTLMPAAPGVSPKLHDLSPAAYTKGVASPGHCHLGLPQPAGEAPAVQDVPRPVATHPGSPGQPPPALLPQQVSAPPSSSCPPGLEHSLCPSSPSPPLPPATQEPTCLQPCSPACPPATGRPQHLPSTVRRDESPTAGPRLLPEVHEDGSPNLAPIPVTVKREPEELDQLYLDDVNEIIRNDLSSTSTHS

Target	NP40-soluble protein abundance (concentration: 0.1mM)	NP40-soluble protein abundance (concentration: 0.5mM)	NP40-soluble protein abundance (concentration: 1mM)	NP40-soluble protein abundance (concentration: 2mM)	NP40-soluble protein abundance (concentration: 4mM)	NP40-soluble protein abundance (concentration: 6mM)	NP40-soluble protein abundance (concentration: 8mM)	NP40-soluble protein abundance (concentration: 10mM)
UniProt O14776|O14776-2	0.97 ± 0.042	0.962 ± 0.056	0.979 ± 0.047	0.953 ± 0.083	0.989 ± 0.079	1.01 ± 0.084	1.05 ± 0.05	1.04 ± 0.071
UniProt O95644|O95644-10|O95644-11|O95644-2|O95644-3|O95644-4|O95644-5|O95644-6|O95644-8	1.01 ± 0.2	1.07 ± 0.094	1.25 ± 0.18	1.37 ± 0.17	1.31 ± 0.29	1.34 ± 0.19	1.17 ± 0.053	1.34 ± 0.3
TIMM23 (UniProt O14925)	0.979 ± 0.016	0.902 ± 0.037	0.856 ± 0.016	0.892 ± 0.02	0.904 ± 0.043	0.877 ± 0.026	0.838 ± 0.046	0.898 ± 0.042
H2AFX (UniProt P16104)	0.94 ± 0.014	0.955 ± 0.036	1.07 ± 0.068	1.13 ± 0.075	1.2 ± 0.088	1.48 ± 0.16	1.44 ± 0.13	2.26 ± 0.46
CBR3 (UniProt O75828)	1.15 ± 0.032	1.21 ± 0.11	1.11 ± 0.029	1.06 ± 0.082	1.04 ± 0.082	0.936 ± 0.091	1.08 ± 0.22	1.09 ± 0.11
